# Data published in PubChem BioAssay.
# “And” between values parts separate entries of the source, which are not always exact repeats. Identical values can stand only once. Inconclusive results are not listed. For some of these results: Entries with a potency or affinity are not part of this list. Some structures have more than one record in an assay (separate samples or runs), and their calls can disagree. The source made the active and inactive calls. Unless noted, how the calls were made is not given here.
# Assays:
# [1] = molecular target: ATP-dependent translocase ABCB1 (Homo sapiens) (UniProt P08183); assay: MDR1 (ABCB1) efflux transporter inhibition, cell-based (AID 377; in the data active means fluorescence slope change above about 50%); conditions: MDR1-expressing cells, fluorescent substrate accumulation slope; stronger effect = higher value; concentration not given here
# Chain of ATP-dependent translocase ABCB1 (Homo sapiens) (P08183 whole entry, looked up): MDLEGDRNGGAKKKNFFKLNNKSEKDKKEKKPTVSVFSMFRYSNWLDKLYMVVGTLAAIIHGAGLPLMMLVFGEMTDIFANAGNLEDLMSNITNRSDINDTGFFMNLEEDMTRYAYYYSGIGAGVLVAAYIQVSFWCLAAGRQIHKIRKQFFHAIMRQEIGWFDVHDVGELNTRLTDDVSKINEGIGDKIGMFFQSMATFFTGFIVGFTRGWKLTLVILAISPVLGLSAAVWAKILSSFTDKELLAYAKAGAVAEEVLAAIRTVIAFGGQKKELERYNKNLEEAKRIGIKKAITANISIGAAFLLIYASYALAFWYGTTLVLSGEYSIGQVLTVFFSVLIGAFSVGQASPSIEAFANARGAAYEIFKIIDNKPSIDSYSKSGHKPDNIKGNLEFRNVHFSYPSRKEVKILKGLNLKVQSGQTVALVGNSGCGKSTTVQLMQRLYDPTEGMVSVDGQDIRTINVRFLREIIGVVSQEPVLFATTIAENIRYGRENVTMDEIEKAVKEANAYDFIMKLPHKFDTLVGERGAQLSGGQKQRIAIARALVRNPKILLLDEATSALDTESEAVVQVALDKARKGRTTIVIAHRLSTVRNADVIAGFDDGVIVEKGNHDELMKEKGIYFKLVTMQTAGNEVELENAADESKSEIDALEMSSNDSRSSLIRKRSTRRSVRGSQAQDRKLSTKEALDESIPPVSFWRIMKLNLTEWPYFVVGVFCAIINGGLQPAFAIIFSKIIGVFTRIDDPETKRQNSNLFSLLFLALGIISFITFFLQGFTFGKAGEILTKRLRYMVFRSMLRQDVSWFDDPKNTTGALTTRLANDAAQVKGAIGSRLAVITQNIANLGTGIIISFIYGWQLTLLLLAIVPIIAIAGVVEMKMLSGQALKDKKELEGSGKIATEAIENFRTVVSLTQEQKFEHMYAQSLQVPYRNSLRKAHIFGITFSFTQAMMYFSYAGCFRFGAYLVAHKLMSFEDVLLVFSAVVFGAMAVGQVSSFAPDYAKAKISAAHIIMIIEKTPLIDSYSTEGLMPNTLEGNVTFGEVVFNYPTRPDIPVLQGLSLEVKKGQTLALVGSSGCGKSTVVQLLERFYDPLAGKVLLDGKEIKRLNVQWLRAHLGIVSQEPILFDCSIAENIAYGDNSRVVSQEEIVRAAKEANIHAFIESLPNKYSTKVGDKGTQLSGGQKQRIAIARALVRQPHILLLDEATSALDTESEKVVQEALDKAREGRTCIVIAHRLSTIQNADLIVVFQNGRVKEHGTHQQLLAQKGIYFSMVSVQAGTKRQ
# [2] = rescue of polyQ-huntingtin neuronal dysfunction in worms, whole organism, C. elegans mechanosensory neurons, N-terminal huntingtin (AID 1599); conditions: touch response, stronger effect = higher value
# [3] = inhibitors of mitochondrial cytochrome c release, biochemical, purified mitochondria (AID 1603); conditions: stronger effect = lower value;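 further: mouse liver mitochondria challenged with calcium chloride; signal normalized to the plate average as 100%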
# [4] = inhibitors of polyQ protein aggregation (AID 1604); conditions: polyglutamine-induced protein aggregation inhibition assay; stronger effect = higher value; tested at 2.5 µM
# [5] = enhancers of glutamate uptake in motor neurons, MN-1 cell line (AID 1612); conditions: MN-1 motor neuron cells, stronger effect = higher value;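 further: tested at 1 µM final; 0% = mean of DMSO vehicle wells on each plate; positive means more glutamate uptake than control and negative means less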
# [6] = reducers of polyQ inclusions in PC12 cells, cell-based, NGF-treated PC12, GFPQ80 (AID 1614); conditions: PC12 NGF-treated GFP-polyQ80 inclusion reduction;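 further: lower means fewer inclusions and 0 means no inclusions at all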
# [7] = suppressors of polyglutamine aggregation in yeast, 75Q-TubH (AID 1616); conditions: S. cerevisiae 75Q-TubH polyglutamine aggregation suppression; stronger effect = higher value
# [8] = hESC survival regulators, cell-based (AID 493140); conditions: human embryonic stem cell survival screen; stronger effect = higher value;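 further: cells exposed to compounds for four days before counting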
# [9] = liver-stage malaria parasite growth inhibition, primary screen, cell-based, HepG2, luciferase luminescence, HepG2 viability (AID 624349; in the data active means parasite load remaining mostly below about 12%, no sharp cut-off; inactive means mostly above about 10%;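 further: 100% = mean of DMSO negative control wells on the same plate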); conditions: P. berghei liver stage in HepG2, luciferase luminescence, concentration not given here; parasite load remaining: stronger effect = lower value; viability: measured here: HepG2 viability without parasites
# [10] = test system: Hepatitis C virus NS3 helicase; assay: HCV NS3 helicase inhibitors, primary screen, biochemical, fluorescence polarization, LOPAC1280 library (AID 687035; in the data active means inhibition above about 37%); conditions: Purified HCV NS3 helicase, Cy5-dT15 ssDNA binding fluorescence polarization; stronger effect = higher value; concentration not given here
# [11] = test system: Aerobactin synthetase IucA (Klebsiella pneumoniae, hypervirulent); assay: IucA enzyme inhibition, biochemical, LOPAC library, absorbance readout (AID 1346212); conditions: IucA enzyme assay, absorbance (OD) readout; stronger effect = lower value;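 tested at 8 µM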;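 further: 100% = no compound wells and 0% = no enzyme wells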
# [12] = growth inhibition of DIPG glioma cells, dose response, cell-based, SU-DIPG-XVII, MIPE5.0, CellTiter-Glo, qHTS (AID 1347060; cut-off not given, nearly all actives have AC50 up to about 26 µM;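 on AC50: cells exposed to compound for 48 hours before viability readout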); conditions: SU-DIPG-XVII viability, CellTiter-Glo ATP luminescence
# [13] = growth inhibition of DIPG glioma cells, dose response, cell-based, SU-DIPG-XIII, MIPE4.0, CellTiter-Glo, qHTS (AID 1347061; cut-off not given, nearly all actives have AC50 up to about 37 µM;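 further: cells exposed to compound for 48 hours before readout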); conditions: SU-DIPG-XIII viability, CellTiter-Glo ATP luminescence
# [14] = growth inhibition of DIPG glioma cells, dose response, cell-based, SU-DIPG-IV, MIPE4.0, CellTiter-Glo, qHTS (AID 1347063; cut-off not given, nearly all actives have AC50 up to about 30 µM;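 further: compound exposure lasted 48 hours before the viability readout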); conditions: SU-DIPG-IV viability, CellTiter-Glo ATP luminescence
# [15] = SU-DIPG-VI glioma cell viability, MIPE4.0 library, CellTiter-Glo luminescence, qHTS (AID 1347066; cut-off not given, nearly all actives have AC50 up to about 30 µM;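 further: cells exposed to compound for 48 hours before readout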); conditions: CellTiter-Glo ATP luminescence
# [16] = phospholipid biosynthesis inhibitors in animal cells, primary screen, cell-based, LOPAC library, screen 4 (AID 1347384); conditions: phospholipid biosynthesis inhibition screen, at 10 µM
# [17] = modifiers of HSF1 nuclear foci, imaging, Selleck Cancer Library (AID 1347162; in the data active means plate-normalised HSF1 focus index below about 0.46); conditions: human cells, at 10 µM; SSMD: measured here: HSF1 foci SSMD mean; cell count: measured here: cell number; plate-normalised HSF1 focus index: stronger effect = lower value
# [18] = LFS_MB_P medulloblastoma growth inhibition, cell-based, chromothripsis tumors, cisplatin or BGB combos (AID 1671449; in the data active means inhibition above about 80%;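 further: cells exposed for 96 hours; 0% = vehicle DMSO and 100% = killing by high DMSO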); conditions: LFS_MB_P medulloblastoma cells
# [19] = HDN33 neuroblastoma growth inhibition, cell-based, chromothripsis tumors, cisplatin or BGB combos (AID 1671450; in the data active means inhibition above about 80%;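 further: cells exposed to compound for four days; 0% = vehicle DMSO and 100% = cell killing by high DMSO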); conditions: HDN33 neuroblastoma cells, stronger effect = higher value
# [20] = ICB984 medulloblastoma cell growth inhibition, synergistic combos for chromothripsis tumors, cisplatin or BGB combos (AID 1671451); conditions: ICB984 medulloblastoma cells, drug combinations, stronger effect = higher value;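 further: cells exposed for 96 hours before readout; 0% = vehicle DMSO and 100% = killing by high DMSO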
compound,measurement,setting,value
CN1C(=O)CCS(=O)(=O)C1c1ccc(Cl)cc1 (stereo not given),fluorescence slope change,[1],29.1% (inactive)
same,rescue above control,[2],10
same,cytochrome c release ratio,[3],0.72
same,inhibition of aggregation,[4],72.7%
same,glutamate uptake change,[5],3.58%
same,inclusion score,[6],2
same,aggregation suppression score,[7],1.17
same,survival,[8],8 (inactive)
same,parasite load remaining,[9],65% (inactive) and 73.4% (inactive)
same,viability,[9],112% and 75.6%
same,inhibition,[10],0% (inactive)
same,remaining activity,[11],93.8% (inactive)
same,outcome,[12],inactive
same,outcome,[13],inactive
same,outcome,[14],inactive
same,outcome,[15],inactive
same,outcome,[16],inactive
Clc1ccc(CO/N=C(\Cn2ccnc2)c2ccc(Cl)cc2Cl)c(Cl)c1,parasite load remaining,[9],88.3% (inactive) and 30.5% (inactive) and 1.97% (inactive)
same,viability,[9],76.2% and 91.5% and 53%
C[C@@H]1C[C@@H]([C@H](O)CC2CC(=O)NC(=O)C2)C(=O)[C@@H](C)C1,fluorescence slope change,[1],14.9% (inactive)
same,rescue above control,[2],-0.63
same,cytochrome c release ratio,[3],1.07
same,inhibition of aggregation,[4],91.3%
same,glutamate uptake change,[5],-43.8%
same,aggregation suppression score,[7],0.0281
same,survival,[8],0.417 (inactive)
same,parasite load remaining,[9],-0.1% (active) and 5.12% (inactive) and 0% (inactive)
same,viability,[9],87.3% and 76.3% and 87.1%
same,AC50,[12],934 nM (active)
same,AC50,[14],469 nM (active)
same,outcome,[15],inactive
CCC1(c2ccc(N)cc2)CCC(=O)NC1=O (stereo not given),rescue above control,[2],12.8
same,cytochrome c release ratio,[3],0.66
same,inhibition of aggregation,[4],-9.29%
same,glutamate uptake change,[5],15.1%
same,inclusion score,[6],2
same,aggregation suppression score,[7],1.06
same,survival,[8],19.8 (inactive)
same,inhibition,[10],-3% (inactive)
same,outcome,[12],inactive
same,outcome,[13],inactive
same,outcome,[14],inactive
same,outcome,[15],inactive
same,SSMD,[17],1.46
same,cell count,[17],7280
same,plate-normalised HSF1 focus index,[17],1.05 (inactive)
same,outcome,[16],inactive
N[C@@H](Cc1ccc(N(CCCl)CCCl)cc1)C(=O)O,fluorescence slope change,[1],94.7% (active)
same,rescue above control,[2],-0.78
same,cytochrome c release ratio,[3],0.77
same,inhibition of aggregation,[4],49.4%
same,glutamate uptake change,[5],15.9%
same,aggregation suppression score,[7],1.07
same,parasite load remaining,[9],85.5% (inactive) and 46.9% (inactive)
same,viability,[9],102% and 79%
same,remaining activity,[11],104% (inactive)
same,AC50,[12],4170 nM (active)
same,AC50,[14],13200 nM (active)
same,SSMD,[17],1.42
same,cell count,[17],7340
same,plate-normalised HSF1 focus index,[17],1.09 (inactive)
O=c1[nH]c2ccccc2n1CCCN1CCC(n2c(=O)[nH]c3cc(Cl)ccc32)CC1,survival,[8],7.33 (inactive)
same,inhibition,[10],-3% (inactive)
same,remaining activity,[11],105% (inactive)
same,outcome,[12],inactive
same,outcome,[13],inactive
same,outcome,[15],inactive
same,outcome,[16],inactive
CC(CCc1ccccc1)NC(C)C(O)c1ccc(O)cc1 (stereo not given),rescue above control,[2],1.38
same,cytochrome c release ratio,[3],0.84
same,inhibition of aggregation,[4],63.6%
same,glutamate uptake change,[5],-2.97%
same,inclusion score,[6],2
same,aggregation suppression score,[7],1.46
same,parasite load remaining,[9],75.2% (inactive) and 69.3% (inactive)
same,viability,[9],72.4% and 90.8%
same,inhibition,[10],-5% (inactive)
same,remaining activity,[11],104% (inactive)
same,outcome,[16],inactive
COc1ccc(C(CN(C)C)C2(O)CCCCC2)cc1 (stereo not given),inhibition,[10],-1% (inactive)
same,outcome,[13],inactive
same,outcome,[14],inactive
same,outcome,[15],inactive
same,outcome,[16],inactive
Cc1ncc(CNC(=O)N(CCCl)N=O)c(N)n1,parasite load remaining,[9],130% (inactive)
same,viability,[9],90.7%
same,inhibition,[10],2% (inactive)
same,remaining activity,[11],113% (inactive)
same,outcome,[16],inactive
O=C(CCCN1CCC2(CC1)C(=O)NCN2c1ccccc1)c1ccc(F)cc1,fluorescence slope change,[1],202% (active)
same,rescue above control,[2],4.9
same,cytochrome c release ratio,[3],1.21
same,inhibition of aggregation,[4],87%
same,glutamate uptake change,[5],-22.8%
same,inclusion score,[6],2
same,aggregation suppression score,[7],1.1
same,survival,[8],7.92 (inactive)
same,remaining activity,[11],121% (inactive)
same,outcome,[16],inactive
O=C(O)CCCc1ccc(N(CCCl)CCCl)cc1,rescue above control,[2],-3.71
same,cytochrome c release ratio,[3],1.24
same,inhibition of aggregation,[4],81.4%
same,glutamate uptake change,[5],-0.49%
same,aggregation suppression score,[7],0.0151
same,survival,[8],4.5 (inactive)
same,inhibition,[10],-3% (inactive)
same,remaining activity,[11],115% (inactive)
same,AC50,[12],934 nM (active)
same,outcome,[13],inactive
same,outcome,[14],inactive
same,outcome,[15],inactive
same,inhibition,"[18]; at 0.5 µM, stronger effect = higher value",-42.9% (inactive)
same,inhibition,"[18]; measured here: combination with BGB IC20, at 0.005 µM",-28.5%
same,inhibition,"[18]; measured here: combination with BGB IC40, at 0.005 µM",-27.3%
same,inhibition,"[18]; measured here: combination with BGB IC40, at 0.05 µM",-24.4%
same,inhibition,"[18]; measured here: combination with cisplatin, at 0.5 µM, stronger effect = higher value",-49.6%
same,inhibition,"[18]; measured here: combination with cisplatin, at 5 µM, stronger effect = higher value",-22.6%
same,inhibition,"[19]; BGB combo, at 5 µM",-4.28%
same,inhibition,[19]; at 0.5 µM,-4.71% (inactive)
same,inhibition,"[19]; cisplatin combo, at 5 µM",-10.3%
same,inhibition,"[19]; measured here: with BGB IC20 combination, at 0.5 µM",-8.37%
same,inhibition,"[19]; measured here: with cisplatin IC20 combination, at 0.5 µM",15.9%
same,inhibition,"[19]; single agent, at 5 µM",-10.9%
same,inhibition,"[20]; BGB IC20 combo, at 0.005 µM",-3.85%
same,inhibition,"[20]; BGB IC40 combo, at 0.005 µM",-23.1%
same,inhibition,"[20]; BGB IC40 combo, at 0.05 µM",-2.9%
same,inhibition,[20]; at 0.5 µM,-29% (inactive)
same,inhibition,"[20]; cisplatin combo, at 0.05 µM",-2.9%
same,inhibition,"[20]; cisplatin combo, at 0.5 µM",-34.6%
same,inhibition,"[20]; cisplatin combo, at 5 µM",-18.5%
same,inhibition,"[20]; measured here: 5 uM single agent, at 5 µM",-8.66%
CC(C)N(CCC(C(N)=O)(c1ccccc1)c1ccccn1)C(C)C (stereo not given),fluorescence slope change,[1],52.1% (active)
same,rescue above control,[2],-8.3
same,cytochrome c release ratio,[3],1.18
same,inhibition of aggregation,[4],70.4%
same,glutamate uptake change,[5],24.3%
same,inclusion score,[6],2
same,aggregation suppression score,[7],1.38
same,survival,[8],11.6 (inactive)
same,inhibition,[10],0% (inactive) and -1% (inactive)
same,remaining activity,[11],98.9% (inactive) and 93.2% (inactive)
same,outcome,[16],inactive
c1ccc2nc(N3CCNCC3)ccc2c1,fluorescence slope change,[1],25.1% (inactive)
same,rescue above control,[2],-5.3
same,cytochrome c release ratio,[3],0.9
same,inhibition of aggregation,[4],63.9%
same,glutamate uptake change,[5],-14.6%
same,inclusion score,[6],2
same,aggregation suppression score,[7],1.33
same,survival,[8],8.75 (inactive)
same,parasite load remaining,[9],73.5% (inactive) and 55.7% (inactive) and 53.7% (inactive)
same,viability,[9],107% and 72.2% and 102%
same,remaining activity,[11],114% (inactive)
O=c1[nH]oc2c1CCNC2,rescue above control,[2],-2.56
same,cytochrome c release ratio,[3],0.75
same,inhibition of aggregation,[4],73%
same,glutamate uptake change,[5],5.07%
same,inclusion score,[6],2
same,aggregation suppression score,[7],1.43
same,survival,[8],19.5 (inactive)
same,parasite load remaining,[9],119% (inactive)
same,viability,[9],90%
same,inhibition,[10],-5% (inactive)
same,remaining activity,[11],100% (inactive)
same,outcome,[16],inactive
NCC(CC(=O)O)c1ccc(Cl)cc1 (stereo not given),fluorescence slope change,[1],76.7% (active)
same,rescue above control,[2],5.24
same,cytochrome c release ratio,[3],0.97
same,inhibition of aggregation,[4],63.5%
same,glutamate uptake change,[5],-15.4%
same,inclusion score,[6],2
same,aggregation suppression score,[7],1.13
same,survival,[8],9.17 (inactive)
same,inhibition,[10],-1% (inactive)
same,outcome,[16],inactive
